# Laboratory results as given in PubChem BioAssay AID1745848 (National Center for Advancing Translational Sciences (NCATS), 2022).
# Values joined by “and” are separate entries in the source; they are usually repeats but may differ in a detail not shown here. Equal entries are not always repeated. Screen size: about 2,100 compounds; about 940 (45%) were called active. Roughly 48% stayed inconclusive and do not appear here. Calls come from the whole dose curve; as a rule, active = well fitted inhibition curve with a large enough effect; inconclusive = small, poorly fitted or top-dose-only effect; inactive = no such curve, though single readings can be large or run the other way. So high a share suggests a set chosen from earlier hits. Some of the results follow.
# Assay: Confirmatory qHTS for Inhibitors of ATXN expression; note: nearly all actives have a fitted effect of over 65% in size
# Details: ATXN2-luciferase reporter cells, luminescence, 24 h; series mostly up to 11.5 µM
# Summary of the method: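 Cells carrying ATXN2-luciferase reporter exposed 24 h at 37 C to compound. Viability then read by CellTiter-Fluor (25 uM GF-AFC, 30 min), followed by SteadyGlo luminescence; medium-only wells set 100% inhibition.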
# Potency is the fitted concentration of half-maximal effect.
row,SMILES,Potency
1,CCCc1nc(NC2CCCCC2)c(C#N)c2c1COC(C)(C)C2,inactive
2,Cc1nc(C(F)(F)F)c(C(=O)N/N=C(\N)c2ccccn2)s1,14.1 µM (active)
3,NNC(=O)/C(=N/Nc1ccccc1)S(=O)(=O)c1ccc(Cl)cc1,4.47 µM (active)
4,Cc1ccc(C(=O)NCCN2C3=NC[C@@H](Cc4ccccc4)N3C[C@H]2Cc2ccc(O)cc2)cc1Br,2.82 µM (active)
5,CCCCCCc1cc2cc(S(=O)(=O)c3ccc(C)cc3)c(=O)oc2cc1O,inactive
6,c1ccc(CN=C(NCc2ccccc2)NCc2ccccc2)cc1,28.2 µM (active)
7,CCc1nc2ccccc2c(C(=O)OCC(=O)Nc2cccc(S(=O)(=O)NC3=NCCCCC3)c2)c1C,17.8 µM (active)
8,Oc1c(C(Nc2nccs2)c2ccc(C(F)(F)F)cc2)ccc2cccnc12 (stereo not drawn),1.78 µM (active)
9,C[n+]1c2cc(N)ccc2cc2ccc(N)cc21,4.47 µM (active) and 3.55 µM (active)
10,CC(=O)Nc1cccc(-c2ccnc3c2CC(C)(C(=O)Nc2cccc(Oc4ccccc4)c2)O3)c1 (stereo not drawn),25.1 µM (active)
11,CC(C)CC(=NNC(=O)c1ccncc1)c1cc(Cl)ccc1O,0.708 µM (active)
12,Cc1nc(N/N=C/c2ccc(O)cc2O)cc(N2CCOCC2)n1,11.2 µM (active)
13,COc1ccc(S(=O)(=O)N(C)C)cc1NC(=O)C1CCN(c2ncnc3sc(C)c(C)c23)CC1,22.4 µM (active)
14,O=C(N/N=C/c1cc(Br)cc(Br)c1O)c1ccncc1,2.82 µM (active)
15,O=C(Nc1ccc[n+](CC(=O)c2cccc3ccccc23)c1)c1ccccc1,3.55 µM (active)
16,O=C(CNC(=O)c1ccccc1Br)N/N=C/c1cc(Br)ccc1O,2 µM (active)
17,Cc1cccc(NC2=Nc3ccccc3N3C2=Nc2c(c(C)nn2-c2ccccc2)C3c2ccc(O)c(O)c2)c1 (stereo not drawn),3.55 µM (active)
18,Cc1ccc2nc(NNC(=O)c3ccc(S(=O)(=O)N4CCc5ccccc5C4)cc3)sc2c1,2.51 µM (active)
19,COc1cccc(/C=N/NC(=O)c2cc3c(OC)cccc3[nH]2)c1O,2.24 µM (active)
20,Cc1cc2oc3ccc(NCCC4CCCN4C)cc3c(=O)c2cc1C (stereo not drawn),31.6 µM (active)
21,CC(OC(=O)c1cc(Br)ccc1O)C(=O)Nc1ccc(S(=O)(=O)N2CCCC2)cc1 (stereo not drawn),28.2 µM (active)
22,O=[N+]([O-])c1cc(O)c2ncccc2c1,3.16 µM (active)

row,SMILES,Potency
1,CCOC(=O)c1ccc(NC(=O)C2CCCN(S(=O)(=O)c3ccc(F)cc3)C2)cc1 (stereo not drawn),28.2 µM (active)
2,CCc1nc2ccc(C(=O)NCCOc3ccc(OC)cc3)cn2c1N(CCC(C)C)CCN(C)C,3.98 µM (active)
3,C(=N\Nc1ccc2nncn2n1)/c1ccccn1,17.8 µM (active)
4,Cc1ccsc1/C=C/C1=Cc2c(sc(NC(=O)CSc3n[nH]c(N)n3)c2C#N)C(C)(C)C1,inactive
5,Cc1cc(OCc2nc(N)nc(N)c2-c2ccc(Cl)c(Cl)c2)ccc1[N+](=O)[O-],2.51 µM (active)
6,Oc1ccccc1C(Nc1nccs1)c1ccc2cccnc2c1O (stereo not drawn),2.82 µM (active)
7,C=CCc1cccc(/C=N/NC(=O)CCC(=O)Nc2ccc(F)cc2)c1O,3.55 µM (active)
8,CCN(CC)CCNC(=O)C1CCN(S(=O)(=O)c2c(C)noc2/C=C/c2ccccc2F)CC1,3.16 µM (active)
9,O=C(Cn1cnc([N+](=O)[O-])c1)Nc1cc(Oc2ccc(Cl)cc2Cl)cc([N+](=O)[O-])c1,2.82 µM (active)
10,Cc1ccccc1C(=O)/C(C#N)=N/Nc1c(C)n(C)n(-c2ccccc2)c1=O,3.55 µM (active)
11,CCCc1cc(=O)[nH]c(-n2[nH]c3c(c2=O)CCCC3)n1,15.8 µM (active)
12,COc1ccccc1C(=O)Nc1nc(-c2ccc(S(=O)(=O)N3CCOCC3)cc2)cs1,3.98 µM (active)
13,O=C1c2ccccc2NC(c2ccc(-c3cccc([N+](=O)[O-])c3)o2)N1O (stereo not drawn),15.8 µM (active)
14,CC[C@@]1(O)C(=O)OCc2c1cc1n(c2=O)Cc2cc3c(CN(C)C)c(O)ccc3nc2-1,inactive
15,COc1ccc(C2CC(c3ccccc3Cl)=NN2c2ccc(S(N)(=O)=O)cc2)cc1 (stereo not drawn),inactive
16,C/C(=N\N=C(N)N)c1ccc(Cl)cc1Cl,15.8 µM (active)
17,Cc1cc(SCC(=O)N/N=C/c2ccc(O)cc2O)c(C)cc1Br,5.62 µM (active)
18,COc1ccc(OC)c(NC(=O)COC(=O)c2c3c(nc4ccccc24)CCCC3)c1,3.16 µM (active)
19,Oc1ccc(Cl)c2cccnc12,28.2 µM (active)
20,COc1ccc(C)cc1Nc1nc(N)c2cc(OC)c(OC)cc2n1,2.82 µM (active)
21,COc1cccc(NC(=O)CSc2nc3ncc(Br)cc3[nH]2)c1,3.98 µM (active)
